According to the supplement of paper PMC13380429:

Test system: Vero E6 infected with SARS-CoV-2
Assay: inhibition of SARS-CoV-2 cytopathic effect; higher = more antiviral protection, active = above 15
Settings: 48 h

Measured: inhibition of SARS-CoV-2 cytopathic effect

CON(C)C(=O)N1N=C(c2cc(F)ccc2F)S[C@@]1(CCCN)c1ccccc1 [filanesib]
inactive: 1 nM -0.78% | 8.33 nM -1.05% | 100 nM -1.91% | 833.33 nM -0.01% | 10000 nM -2.39%

OCc1ccc(CO)o1 [2,5-furandimethanol]
inactive: 1 nM -0.97% | 8.33 nM 0.38% | 100 nM 0.27% | 833.33 nM 2.21% | 10000 nM 0.97%

CC1(C)Cc2c(-c3ccccc3)c(-c3ccc(Cl)cc3)c(CC(=O)O)n2C1 [licofelone]
inactive: 1 nM -2.87% | 8.33 nM 2.92% | 100 nM 4.49% | 833.33 nM 3.45% | 10000 nM 2.49%

NC(=O)N/N=C/c1ccc([N+](=O)[O-])o1 [nitrofurazone]
inactive: 1 nM 0.32% | 8.33 nM 0.46% | 100 nM -1.2% | 833.33 nM -0.04% | 10000 nM 0.07%

COC(=O)C1=C(C)NC(C)=C(C(=O)NCCCN2CCC(c3ccccc3)(c3ccccc3)CC2)C1c1ccc([N+](=O)[O-])cc1 (stereo not given)
inactive: 1 nM 1.77% | 8.33 nM 1.95% | 100 nM 0.45% | 833.33 nM 0.78%
active: 10000 nM 48.8%

COc1cc2ncnc(Nc3ccc(Oc4ccccc4)cc3)c2cc1OC [SRC-kinase-inhibitor-I]
inactive: 1 nM 14.1% | 8.33 nM 2.88% | 100 nM 0.56% | 833.33 nM -4.38% | 10000 nM -9.32%

CCOc1cccc(NC(=O)c2ccc(N3CCCC3)c(C(F)(F)F)c2)c1
inactive: 1 nM 0.59% | 8.33 nM -0.15% | 100 nM -0.42% | 833.33 nM -1.65% | 10000 nM -2.63%

CN1CCOC(c2ccccc2)c2ccccc2C1 (stereo not given) [nefopam]
inactive: 1 nM 1.99% | 8.33 nM 0.54% | 100 nM 2.72% | 833.33 nM -1.03% | 10000 nM -1.47%

O=C(O)[C@H]1CCCN(CCC=C(c2ccccc2)c2ccccc2)C1 (racemic)
inactive: 1 nM -0.52% | 8.33 nM -1.42% | 100 nM -2.13% | 833.33 nM -4.16% | 10000 nM -2.22%

CCCN(C/C=C/I)C1CCc2cccc(O)c2C1 (stereo not given) [8-hydroxy-PIPAT]
inactive: 1 nM 3.48% | 8.33 nM 1.88% | 100 nM 3.63% | 833.33 nM 3.07% | 10000 nM -2.66%

O=C(O)CNC(=O)c1nc(Cl)c2ccccc2c1O
inactive: 1 nM 0.76% | 8.33 nM 0.65% | 100 nM 4.78% | 833.33 nM 2.19% | 10000 nM -0.7%

CN(C)CCCn1cc(C2=C(c3c[nH]c4ccccc34)C(=O)NC2=O)c2ccccc21
inactive: 1 nM 2.56% | 8.33 nM 1.35% | 100 nM 1.36% | 833.33 nM 0.57% | 10000 nM 13.2%

CO[C@H]1/C=C/O[C@@]2(C)Oc3c(C)c(O)c4c(O)c(c(/C=N/N5CCN(C)CC5)c(O)c4c3C2=O)NC(=O)/C(C)=C\C=C\[C@H](C)[C@H](O)[C@@H](C)[C@@H](O)[C@@H](C)[C@H](OC(C)=O)[C@@H]1C [rifampin]
inactive: 1 nM -3.64% | 8.33 nM -3.69% | 100 nM -2.5% | 833.33 nM -3.32% | 10000 nM -1.54%

O=C(C[C@H]1CC(c2ccc(F)cc2F)=NO1)N1CCOCC1 (racemic)
inactive: 1 nM -1.54% | 8.33 nM 0.9% | 100 nM 2.24% | 833.33 nM 0.99% | 10000 nM 1.2%

O=C(Nc1cccnc1)N1CCC(Cc2cccc(Oc3ccc(C(F)(F)F)cn3)c2)CC1
inactive: 1 nM 0.55% | 8.33 nM -2.38% | 100 nM -1.02% | 833.33 nM 3.15% | 10000 nM -28.6%

O=C(OCC(COC(=O)c1cccnc1)(COC(=O)c1cccnc1)COC(=O)c1cccnc1)c1cccnc1 [niceritrol]
inactive: 1 nM -3.51% | 8.33 nM -0.29% | 100 nM 2.18% | 833.33 nM 0.03% | 10000 nM 6.17%

C[C@@H](N)[C@H]1CC[C@H](C(=O)Nc2ccncc2)CC1
inactive: 1 nM -2.16% | 8.33 nM -4.44% | 100 nM -2.01% | 833.33 nM 2.02% | 10000 nM -3.54%

NCCc1cc[nH]n1 [betazole]
inactive: 1 nM 0.58% | 8.33 nM 1.07% | 100 nM 2.63% | 833.33 nM 0.04% | 10000 nM 0.97%
